Test results from PubChem BioAssay.
Where “and” joins values, the source holds several entries; their conditions need not be identical. Identical values can stand only once. Calls of active or inactive are those of the source.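 Rule for the calls, unless noted: active = normalized viability below 100% at a tested concentration; inactive = the rest.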

How the values were obtained:
[1] = signal quenchers or enhancers, Cy5 substrate/SSB – biochemical, NIH Clinical Collection, E. coli SSB, artefact control for HCV NS3 helicase inhibitor project (AID 743268; call rule not given here); conditions: Cy5-oligo bound E. coli SSB, fluorescence interference
[2] = tested on: Hepatitis C virus NS3 helicase; experiment: blockers of NS3h binding to DNA – biochemical, fluorescence polarization, NIH Clinical Collection, primary screen (AID 743270; call rule not given here); conditions: NS3 helicase binding to Cy5-dT15 DNA, stronger effect = higher value, concentration not given here
[3] = target: Single-stranded DNA-binding protein (Escherichia coli (strain K12)) (UniProt P0AGE0); experiment: SSB-ssDNA binding inhibitors – biochemical, fluorescence polarization, NIH Clinical Collection, counter-screen for HCV NS3 helicase inhibitor project (AID 743271; in the data active = inhibition above about 28%); conditions: E. coli SSB-DNA binding, stronger effect = higher value, concentration not given here
[4] = compounds distorting NS3 helicase fluorescence signal – biochemical, NIH Clinical Collection, artefact control for HCV NS3 helicase inhibitor project (AID 743272; call rule not given here;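 note: HCV NS3 helicase with a Cy5 labelled single stranded DNA probe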); conditions: fluorescence interference counterscreen, HCV NS3 helicase assay; stronger effect = lower value
[5] = target: 6-phosphogluconate dehydrogenase, decarboxylating (Homo sapiens) (UniProt P52209); experiment: inhibition of human phosphogluconate dehydrogenase – biochemical, recombinant enzyme, NADPH absorbance, primary screen (AID 1159550;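 active = at least 20% inhibition of 6-phosphogluconate dehydrogenase activity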); conditions: recombinant 6PGD, NADPH absorbance 341 nm; at 10 µM; stronger effect = higher value
Sequence of 6-phosphogluconate dehydrogenase, decarboxylating (Homo sapiens) (P52209 whole entry, looked up): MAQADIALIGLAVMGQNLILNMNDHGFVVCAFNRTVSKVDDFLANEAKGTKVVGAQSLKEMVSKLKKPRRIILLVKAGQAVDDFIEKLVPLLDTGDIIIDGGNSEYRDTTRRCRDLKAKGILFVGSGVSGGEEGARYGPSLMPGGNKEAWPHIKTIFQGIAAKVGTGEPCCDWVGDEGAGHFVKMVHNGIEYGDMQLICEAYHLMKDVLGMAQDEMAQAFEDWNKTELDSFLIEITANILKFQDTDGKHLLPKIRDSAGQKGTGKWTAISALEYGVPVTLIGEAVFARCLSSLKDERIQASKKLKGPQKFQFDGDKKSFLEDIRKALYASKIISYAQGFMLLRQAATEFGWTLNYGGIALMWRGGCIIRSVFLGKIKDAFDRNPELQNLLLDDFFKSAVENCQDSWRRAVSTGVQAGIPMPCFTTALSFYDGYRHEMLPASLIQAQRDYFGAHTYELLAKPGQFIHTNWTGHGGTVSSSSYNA

[6] = modulation of C. elegans fzo-1 (AID 1259413; call rule not given here;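 note: fzo-1 mutant C. elegans worms in liquid wells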); conditions: C. elegans fzo-1 modulator screen, mean read-out; stronger effect = higher value
[7] = EMT-state selective cytotoxicity in co-culture – imaging, PC-3E GFP, TEM4-18 mCherry, primary screen (AID 1345086;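 active = compounds killing one labelled cell type while sparing the other, by normalised counts and ratio limits, not self-fluorescent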;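 for all read-outs here: cells exposed to compound for 72 h before imaging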;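 for red/green cell ratio (normalised): normalised mesenchymal count divided by normalised epithelial count so high means epithelial killing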); conditions: PC-3E GFP / TEM4-18 mCherry co-culture, imaging cell counts, at 1 µM; for red/green cell ratio (normalised): actives lie on both sides, counts scaled to control wells, 1 = unselective
[8] = MELAS cybrid and Rieske KO viability enhancers – cell-based, MELAS cybrids, Rieske KO mouse fibroblasts, CellTiter-Glo, primary screen (AID 1508586;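 active = mean z-score across replicates of 1.96 or higher in either the MELAS or the Rieske mutant cell line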;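 note: z relative to plate mean and SD of compound and empty wells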); conditions: low glucose
[9] = drug combination growth inhibition, ovarian cancer – cell-based, oncology-focused library, rucaparib conditional, profiling panel (AID 1508598); conditions: patient-derived ovarian cancer cells, CellTiter-Glo viability, 144 h, stronger effect = lower value
[10] = target: Mitogen-activated protein kinase 7 (Homo sapiens) (UniProt Q13164); experiment: Gal4-ERK5 driven luciferase induction – cell-based, HTS, primary screen (AID 1508626;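 active = luciferase signal above three times the same-plate solvent-only control wells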;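 note: luciferase driven by Gal4-ERK5 fusion binding five Gal4 sites before minimal TATA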); conditions: HeLa Gal4-ERK5 transactivation, 18 h, at 5 µM, stronger effect = higher value
Sequence of Mitogen-activated protein kinase 7 (Homo sapiens) (Q13164 whole entry, looked up, the tested form may be a part): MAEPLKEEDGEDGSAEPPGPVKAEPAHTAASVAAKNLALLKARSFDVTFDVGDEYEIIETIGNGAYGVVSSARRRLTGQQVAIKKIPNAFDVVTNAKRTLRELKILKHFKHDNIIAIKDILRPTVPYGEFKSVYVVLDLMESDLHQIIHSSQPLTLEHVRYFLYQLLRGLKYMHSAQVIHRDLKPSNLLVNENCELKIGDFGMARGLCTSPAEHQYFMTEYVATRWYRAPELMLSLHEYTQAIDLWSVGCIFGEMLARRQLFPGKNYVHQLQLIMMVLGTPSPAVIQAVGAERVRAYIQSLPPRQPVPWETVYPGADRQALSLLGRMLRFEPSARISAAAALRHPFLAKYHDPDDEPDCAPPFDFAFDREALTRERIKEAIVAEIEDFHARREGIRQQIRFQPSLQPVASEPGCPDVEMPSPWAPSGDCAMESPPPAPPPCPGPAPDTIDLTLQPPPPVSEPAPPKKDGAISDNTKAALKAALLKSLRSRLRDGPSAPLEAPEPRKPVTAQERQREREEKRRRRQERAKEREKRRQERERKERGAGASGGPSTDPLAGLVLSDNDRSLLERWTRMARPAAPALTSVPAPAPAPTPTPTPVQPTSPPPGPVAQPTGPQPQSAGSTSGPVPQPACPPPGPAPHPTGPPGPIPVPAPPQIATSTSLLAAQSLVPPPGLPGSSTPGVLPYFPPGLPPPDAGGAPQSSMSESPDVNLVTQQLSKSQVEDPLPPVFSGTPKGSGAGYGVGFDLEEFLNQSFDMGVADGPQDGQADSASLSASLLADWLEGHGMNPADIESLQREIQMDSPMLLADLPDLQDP

F380Y = experiment: BK channel mutant inhibitors and activators – cell-based, U2OS BacMam, thallium flux, beta subunits, selectivity assay, profiling panel (AID 1259406;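 active = thallium flux through the channel raised or lowered by more than 3 SD from vehicle-only wells, actives on both sides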;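 note: initial slope of Thallos dye fluorescence rise after thallium is added; log ratio against the mean of 0.3% DMSO vehicle wells on the same plate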); conditions: U2OS BacMam BK variants, at 30 µM
F380Y/beta1 = experiment: as above; conditions: U2OS BacMam BK variants, at 30 µM
F380Y/beta2Delta = experiment: as above; conditions: U2OS BacMam BK variants, at 30 µM
F380Y/beta4 = experiment: as above; conditions: U2OS BacMam BK variants, at 30 µM
[11] = target: Calcium-activated potassium channel subunit alpha-1 (Homo sapiens) + Leucine-rich repeat-containing protein 26 (Homo sapiens) (UniProt Q12791+Q2I0M4); experiment: as above; conditions: U2OS BacMam BK variants, F380Y/Slo1WT/gamma1, at 30 µM
Sequence of Calcium-activated potassium channel subunit alpha-1 (Homo sapiens) + Leucine-rich repeat-containing protein 26 (Homo sapiens) (Q2I0M4 whole entry, looked up, one chain of several): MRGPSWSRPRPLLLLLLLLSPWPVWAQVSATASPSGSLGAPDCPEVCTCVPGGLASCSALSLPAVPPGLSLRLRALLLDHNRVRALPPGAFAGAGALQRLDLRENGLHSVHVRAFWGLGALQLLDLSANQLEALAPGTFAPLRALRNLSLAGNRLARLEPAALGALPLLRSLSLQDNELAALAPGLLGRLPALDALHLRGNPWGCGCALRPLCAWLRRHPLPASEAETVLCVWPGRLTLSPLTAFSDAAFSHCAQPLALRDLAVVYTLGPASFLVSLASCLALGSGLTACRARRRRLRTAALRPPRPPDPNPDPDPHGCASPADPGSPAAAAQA

R275C = experiment: as above; conditions: U2OS BacMam BK variants, at 30 µM
R275C/beta1 = experiment: as above; conditions: U2OS BacMam BK variants, at 30 µM
R275C/beta2Delta = experiment: as above; conditions: U2OS BacMam BK variants, at 30 µM
[12] = viability loss with induced miR-34 in A549 – imaging, A549 dox-inducible miR-34, nuclei and caspase counts, primary screen (AID 1347080;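 active = compounds whose cell count with miR-34 switched on is under 0.7 times the count with it off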); conditions: A549 miR-34 inducible, Hoechst nuclei count, 48 h
[13] = P. berghei load reduction in hepatocytes – cell-based, HepG2, luciferase luminescence, HepG2 viability, primary screen (AID 624349; in the data active = parasite load remaining mostly below about 12%, no sharp cut-off; inactive = mostly above about 10%;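 note: 100% = mean of DMSO negative control wells on the same plate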); conditions: P. berghei liver stage in HepG2, luciferase luminescence, concentration not given here; parasite load remaining: stronger effect = lower value; viability: measured here: HepG2 viability without parasites
[14] = measured here: epithelial PC-3E GFP cell survival
[15] = measured here: mesenchymal TEM4-18 mCherry cell survival
[16] = MELAS cybrid survival, CellTiter-Glo 48 h, stronger effect = higher value
[17] = Rieske KO mouse fibroblast survival, CellTiter-Glo 72 h
[18] = stronger effect = lower value, cell number ratio, induced over uninduced
[19] = measured here: relative caspase fold change +Dox/-Dox
[20] = measured here: total cells with miR-34 induction, stronger effect = lower value
[21] = measured here: total cells without miR-34 induction

CN(C)c1nc(N(C)C)nc(N(C)C)n1
inactive: fluorescence ratio [1] 1.08 | inhibition [2] -2.27% | inhibition [3] 1.81% | fluorescence ratio [4] 0.99 | inhibition [5] 11.2% | mean signal [6] 270 | red/green cell ratio (normalised) [7] 1.11 | z-score [8, 16] -0.405 and 0.759 and 0.19 | viability ([9]; at 0.000305 µM, OCI-C5x cells, with rucaparib 10 µM, 100% = cells with rucaparib alone) 108% | viability ([9]; at 0.00122 µM, OCI-C5x cells, with rucaparib 10 µM, 100% = cells with rucaparib alone) 112% | viability ([9]; at 0.00122 µM, OCI-C5x cells, without rucaparib) 100% | viability ([9]; at 0.00488 µM, OCI-C5x cells, with rucaparib 10 µM, 100% = cells with rucaparib alone) 120% | viability ([9]; at 0.00488 µM, OCI-C5x cells, without rucaparib) 101% | viability ([9]; at 0.00488 µM, OCI-P5x cells, with rucaparib 20 µM, 100% = cells with rucaparib alone) 101% | viability ([9]; at 0.0195 µM, OCI-C5x cells, with rucaparib 10 µM, 100% = cells with rucaparib alone) 113% | viability ([9]; at 0.0195 µM, OCI-C5x cells, without rucaparib) 100% | viability ([9]; at 0.0195 µM, OCI-P5x cells, with rucaparib 20 µM, 100% = cells with rucaparib alone) 102% | viability ([9]; at 0.0781 µM, OCI-C5x cells, with rucaparib 10 µM, 100% = cells with rucaparib alone) 110% | viability ([9]; at 0.0781 µM, OCI-C5x cells, without rucaparib) 101% | viability ([9]; at 0.0781 µM, OCI-P5x cells, with rucaparib 20 µM, 100% = cells with rucaparib alone) 103% | viability ([9]; at 0.0781 µM, OCI-P5x cells, without rucaparib) 106% | viability ([9]; at 0.313 µM, OCI-C5x cells, with rucaparib 10 µM, 100% = cells with rucaparib alone) 107% | viability ([9]; at 0.313 µM, OCI-C5x cells, without rucaparib) 108% | viability ([9]; at 0.313 µM, OCI-P5x cells, with rucaparib 20 µM, 100% = cells with rucaparib alone) 108% | viability ([9]; at 5 µM, OCI-C5x cells, with rucaparib 10 µM, 100% = cells with rucaparib alone) 109% | viability ([9]; at 5 µM, OCI-P5x cells, with rucaparib 20 µM, 100% = cells with rucaparib alone) 107% | luciferase signal [10] 40 AU | log fold change Tl+ flux (F380Y) 0.0102 | log fold change Tl+ flux (F380Y/beta1) 0.0385 | log fold change Tl+ flux (F380Y/beta2Delta) 0.00703 | log fold change Tl+ flux (F380Y/beta4) 0.0174 | log fold change Tl+ flux [11] 0.0168 | log fold change Tl+ flux (R275C) -0.00384 | log fold change Tl+ flux (R275C/beta1) -0.054 | log fold change Tl+ flux (R275C/beta2Delta) -0.0096
active: viability ([9]; at 0.000305 µM, OCI-C5x cells, without rucaparib) 98.3% | viability ([9]; at 0.000305 µM, OCI-P5x cells, with rucaparib 20 µM, 100% = cells with rucaparib alone) 95.7% | viability ([9]; at 0.000305 µM, OCI-P5x cells, without rucaparib) 87% | viability ([9]; at 0.00122 µM, OCI-P5x cells, with rucaparib 20 µM, 100% = cells with rucaparib alone) 95.8% | viability ([9]; at 0.00122 µM, OCI-P5x cells, without rucaparib) 89% | viability ([9]; at 0.00488 µM, OCI-P5x cells, without rucaparib) 92.4% | viability ([9]; at 0.0195 µM, OCI-P5x cells, without rucaparib) 96.6% | viability ([9]; at 0.313 µM, OCI-P5x cells, without rucaparib) 99.9% | viability ([9]; at 1.25 µM, OCI-C5x cells, with rucaparib 10 µM, 100% = cells with rucaparib alone) 96.8% | viability ([9]; at 1.25 µM, OCI-C5x cells, without rucaparib) 67.8% | viability ([9]; at 1.25 µM, OCI-P5x cells, with rucaparib 20 µM, 100% = cells with rucaparib alone) 78.5% | viability ([9]; at 1.25 µM, OCI-P5x cells, without rucaparib) 28.8% | viability ([9]; at 5 µM, OCI-C5x cells, without rucaparib) 97.9% | viability ([9]; at 5 µM, OCI-P5x cells, without rucaparib) 98.6%
0.906 and 0.36 and 0.155: z-score [8, 17]
1.08: normalised cell number [7, 15]
0.98: normalised cell number [7, 14]

O[C@@H]1[C@@H](O)[C@@H]2OC[C@@H](O2)[C@H]1O
inactive: inhibition [5] -10.4%

CC1(C)C(=O)C=C[C@]2(C)C3CC[C@@]4(C)[C@H](c5ccoc5)OC(=O)[C@H]5O[C@]54[C@]3(C)C(=O)C[C@@H]12 (stereo partly drawn)
inactive: inhibition [5] 1.03%

CC(C)CCC[C@@H](C)[C@H]1CC[C@H]2[C@@H]3CC[C@@H]4C[C@H](O)CC[C@]4(C)[C@H]3CC[C@]12C
inactive: inhibition [5] -3.72%

COC(=O)[C@H](c1ccccc1Cl)N1CCc2sccc2C1
1.69 and 3.06 and 2.09: fold change [12, 19]
1.36: normalised cell number [7, 15]
-0.332 and -1.48: z-score [8, 17]
1.15: normalised cell number [7, 14]
10100 and 12600 and 9870: cell count [12, 21]
inactive: fluorescence ratio [1] 1 | inhibition [2] -9.55% | inhibition [3] 3.34% | fluorescence ratio [4] 1 | inhibition [5] 3.19% | mean signal [6] 252 | red/green cell ratio (normalised) [7] 1.19 | fold change [12, 18] 0.979 and 0.893 and 0.849 | z-score [8, 16] -0.401 and -0.448 | luciferase signal [10] 20 AU | log fold change Tl+ flux (F380Y) -0.0366 | log fold change Tl+ flux (F380Y/beta1) 0.0174 | log fold change Tl+ flux (F380Y/beta2Delta) -0.0129 | log fold change Tl+ flux (F380Y/beta4) 0.0282 | log fold change Tl+ flux [11] -0.0336 | log fold change Tl+ flux (R275C) 0.027 | log fold change Tl+ flux (R275C/beta1) -0.0372 | log fold change Tl+ flux (R275C/beta2Delta) -0.0599
9850 and 11200 and 8380: cell count [12, 20]

O=c1ccc2ccc(O)c(O)c2o1
8840 and 10800: cell count [12, 21]
7930 and 10100: cell count [12, 20]
0.783: z-score [8, 17]
1.4 and 0.597: fold change [12, 19]
inactive: inhibition [5] 2.02% | fold change [12, 18] 0.898 and 0.94 | z-score [8, 16] -0.407 | luciferase signal [10] 64 AU

Cc1cccc(C)c1NC(=O)C1CCCCN1C (stereo not drawn)
1.53 and 0.775 and 2.13: fold change [12, 19]
8240 and 8660 and 13200: cell count [12, 21]
85.7% and 198% and 72.6%: viability [13]
1.19: normalised cell number [7, 14]
8050 and 8030 and 11600: cell count [12, 20]
1.44: normalised cell number [7, 15]
inactive: parasite load remaining [13] 174% and 77.7% and 69.1% | fluorescence ratio [1] 0.96 | inhibition [2] -2.84% | inhibition [3] 1.97% | fluorescence ratio [4] 0.95 | inhibition [5] 10.7% | mean signal [6] 253 | red/green cell ratio (normalised) [7] 1.21 | fold change [12, 18] 0.977 and 0.928 and 0.875 | z-score [8, 16] -0.27 and -0.937 | luciferase signal [10] 68 AU | log fold change Tl+ flux (F380Y) 0.0251 | log fold change Tl+ flux (F380Y/beta1) 0.0319 | log fold change Tl+ flux (F380Y/beta2Delta) 0.00729 | log fold change Tl+ flux (F380Y/beta4) 0.00629 | log fold change Tl+ flux [11] 0.0131 | log fold change Tl+ flux (R275C) -0.0395 | log fold change Tl+ flux (R275C/beta1) -0.0108 | log fold change Tl+ flux (R275C/beta2Delta) 0.00999
-0.166 and -1.35: z-score [8, 17]
